Results on eight compounds are retold here after PubChem BioAssay.

Structures are written as SMILES. The list shows a part of the results. Active and inactive are the calls of the source.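 Rule for the calls, unless noted: active = inhibition above the hit cutoff set in the earlier primary screen (cut at about 27% in these data); inactive = the rest.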

Assay [1] addresses Protein phosphatase methylesterase 1 (Homo sapiens) (UniProt Q9Y570). Description: PME-1 inhibitor activity retest, confirmation, biochemical, fluorescence polarization, FP-Rh probe, triplicate (AID 2171).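 Note: 0% = enzyme with DMSO and 100% = wells lacking PME-1.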 The note with it: recombinant PME-1, FP-Rh probe fluorescence polarization; at 5.9 µM; hits give high values. In general terms: Polarisation of emitted light reports the rotation of a fluorescent probe.

Assay [2] has as its target Nuclear receptor coactivator 3 (Homo sapiens) (UniProt Q9Y6Q9). The assay is described as follows: SRC3 coactivator transcriptional activity inhibitors, confirmation, cell-based, luminescence, quadruplicate (AID 588792;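 active = mean inhibition over 43.08%, the solvent-only control mean plus 3 SD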;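 note: 0% = DMSO treated cells and 100% = gossypol at 36 µM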). The note with it: HEK293 GAL4-SRC3 luciferase reporter, at 3.6 µM, hits give high values. (A reporter such as luciferase makes a cellular process visible.)

In assay [3] the test system is transactivating tegument protein VP16 (Human herpesvirus 1), Gal4-VP16 luciferase reporter. Description: VP16 transactivation inhibitors, counter-screen for SRC3 inhibitor project, cell-based, luminescence, high throughput (AID 588794; in the data active = inhibition above about 30%). The note with it: mammalian cells, VP16-driven luciferase reporter luminescence; at 3.6 µM; hits give high values. On the technique in general: Counterscreens check selectivity or assay interference.

The test system of assay [4] is transactivating tegument protein VP16 (Human herpesvirus 1). The assay is described as follows: VP16 transactivation reporter inhibitors, counter-screen for SRC2 inhibitor project, cell-based, luminescence, single concentration (AID 652007; in the data active = inhibition above about 36%). The note with it: cell-based VP16 transactivation luciferase reporter, at 8.9 µM, hits give high values.
The target of assay [5] is Nuclear receptor coactivator 2 (Homo sapiens) (UniProt Q15596). Description: SRC2 coactivator transcriptional activity inhibitors, confirmation, cell-based, luminescence, HEK293, triplicate (AID 652008;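 active = mean inhibition above 46.5%, the solvent-only control mean plus 3 SD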;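 note: 0% = DMSO-treated cells and 100% = Gossypol at 36 µM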). As to conditions: HEK293 GAL4-SRC2 luciferase reporter, at 8.9 µM, hits give high values.
Chain of Nuclear receptor coactivator 2 (Homo sapiens) (Q15596 whole entry, looked up, the tested form may be a part): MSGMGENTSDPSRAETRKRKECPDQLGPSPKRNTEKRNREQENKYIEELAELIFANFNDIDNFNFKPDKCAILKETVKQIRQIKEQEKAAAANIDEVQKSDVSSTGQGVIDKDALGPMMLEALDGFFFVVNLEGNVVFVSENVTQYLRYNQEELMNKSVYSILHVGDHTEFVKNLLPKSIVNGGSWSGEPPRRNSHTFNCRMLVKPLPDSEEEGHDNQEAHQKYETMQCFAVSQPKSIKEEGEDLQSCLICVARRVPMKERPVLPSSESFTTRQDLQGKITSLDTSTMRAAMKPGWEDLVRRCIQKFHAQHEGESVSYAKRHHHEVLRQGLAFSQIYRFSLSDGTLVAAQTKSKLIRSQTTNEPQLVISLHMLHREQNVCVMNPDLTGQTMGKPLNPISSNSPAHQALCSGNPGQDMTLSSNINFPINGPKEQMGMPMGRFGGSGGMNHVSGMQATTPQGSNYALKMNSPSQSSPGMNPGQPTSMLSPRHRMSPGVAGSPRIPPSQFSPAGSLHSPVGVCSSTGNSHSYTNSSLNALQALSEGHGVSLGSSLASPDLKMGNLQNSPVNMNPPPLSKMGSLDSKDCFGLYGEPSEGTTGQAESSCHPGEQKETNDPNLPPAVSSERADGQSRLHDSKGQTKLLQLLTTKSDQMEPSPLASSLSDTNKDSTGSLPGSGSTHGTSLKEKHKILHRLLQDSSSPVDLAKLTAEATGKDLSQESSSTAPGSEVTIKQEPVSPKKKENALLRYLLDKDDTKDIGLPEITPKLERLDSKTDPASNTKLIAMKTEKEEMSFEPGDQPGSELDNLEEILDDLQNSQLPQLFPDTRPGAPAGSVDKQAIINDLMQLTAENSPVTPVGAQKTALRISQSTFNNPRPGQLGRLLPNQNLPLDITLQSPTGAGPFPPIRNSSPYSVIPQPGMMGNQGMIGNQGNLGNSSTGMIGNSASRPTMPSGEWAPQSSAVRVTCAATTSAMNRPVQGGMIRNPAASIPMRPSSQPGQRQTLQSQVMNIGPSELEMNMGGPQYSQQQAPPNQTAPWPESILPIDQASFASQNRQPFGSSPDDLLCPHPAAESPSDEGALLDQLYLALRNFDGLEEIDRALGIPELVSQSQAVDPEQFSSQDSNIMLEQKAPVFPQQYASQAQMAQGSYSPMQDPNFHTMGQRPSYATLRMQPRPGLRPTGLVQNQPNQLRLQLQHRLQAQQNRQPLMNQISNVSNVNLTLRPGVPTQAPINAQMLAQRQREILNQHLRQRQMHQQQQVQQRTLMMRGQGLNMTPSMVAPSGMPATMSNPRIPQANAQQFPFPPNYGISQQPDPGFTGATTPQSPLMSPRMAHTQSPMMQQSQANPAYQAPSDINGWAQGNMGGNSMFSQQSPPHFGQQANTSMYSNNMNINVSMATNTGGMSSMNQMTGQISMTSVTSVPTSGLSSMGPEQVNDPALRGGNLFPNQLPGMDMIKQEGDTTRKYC
The nature of assay [6]: VP16 transactivation inhibitors, counter-screen for SRC1 inhibitor project, cell-based, luminescence, high throughput (AID 588824; in the data active = inhibition above about 25%). The note with it: cell-based VP16 transactivation luciferase luminescence; at 3.6 µM; hits give high values.
Assay [7] deals with Nuclear receptor coactivator 1 (Homo sapiens) (UniProt Q15788). The assay is described as follows: SRC1 coactivator transcriptional activity inhibitors, confirmation, cell-based, luminescence, quadruplicate (AID 588820;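 active = mean inhibition above 46.68%, the untreated control wells mean plus 3 SD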;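 note: 0% = DMSO wells and 100% = gossypol 36 µM treated wells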). The note with it: HEK293 GAL4-SRC1 luciferase reporter, at 3.6 µM, hits give high values.
Assay [8] in a line: StAR promoter reporter inhibitors, counter-screen for LRH-1 inverse agonist project, cell-based, luminescence, high throughput (AID 651611; in the data active = inhibition above about 28%). As to conditions: StAR promoter luciferase reporter counterscreen, at 3.6 µM, hits give high values.
For assay [9], the target named is Nuclear receptor subfamily 5 group A member 2 (Homo sapiens) (UniProt O00482). The assay is described as follows: LRH-1 (NR5A2) inverse agonists, retest, confirmation, cell-based, luminescence (AID 651613; in the data active = inhibition above about 42%;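 note: HEK293T cells co-transfected with LRH-1 and StAR promoter luciferase reporter; 0% = vehicle wells and 100% = parental cells lacking receptor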). As to conditions: cell-based LRH-1 luciferase reporter, inverse agonism; at 3.6 µM; hits give high values.
Chain of Nuclear receptor subfamily 5 group A member 2 (Homo sapiens) (O00482 whole entry, looked up): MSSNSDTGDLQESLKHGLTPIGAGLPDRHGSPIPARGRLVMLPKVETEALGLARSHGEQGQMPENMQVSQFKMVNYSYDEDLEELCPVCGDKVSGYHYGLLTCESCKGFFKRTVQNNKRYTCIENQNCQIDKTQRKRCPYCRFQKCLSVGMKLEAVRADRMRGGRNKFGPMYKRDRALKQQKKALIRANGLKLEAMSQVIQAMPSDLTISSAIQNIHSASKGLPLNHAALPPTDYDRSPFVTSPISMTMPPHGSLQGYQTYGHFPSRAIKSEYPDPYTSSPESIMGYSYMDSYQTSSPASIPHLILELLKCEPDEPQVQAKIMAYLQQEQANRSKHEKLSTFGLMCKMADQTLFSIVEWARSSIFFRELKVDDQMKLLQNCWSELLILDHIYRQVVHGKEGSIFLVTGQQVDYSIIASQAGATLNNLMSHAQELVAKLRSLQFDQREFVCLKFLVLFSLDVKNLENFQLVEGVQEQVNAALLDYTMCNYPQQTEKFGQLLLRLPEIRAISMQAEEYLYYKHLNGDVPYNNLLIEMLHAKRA
Assay [10] addresses Steroidogenic factor 1 (Homo sapiens) (UniProt Q13285). The assay is described as follows: SF1 (NR5A1) inverse agonists, counter-screen for LRH-1 inverse agonist project, cell-based, luminescence, high throughput (AID 651614; in the data active = inhibition above about 44%;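 note: cells cotransfected with StAR promoter reporter and SF1 expression vector; 0% = vehicle on cells with receptor and 100% = vehicle on cells lacking receptor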). As to conditions: cell-based SF1 luciferase reporter, at 3.6 µM, hits give high values.
Assay [11] in a line: VP16 transactivation reporter inhibitors, counter-screen for LRH-1 inverse agonist project, cell-based, luminescence, high throughput (AID 651615; in the data active = inhibition above about 33%). The note with it: Gal4-VP16 luciferase reporter cells, at 3.6 µM, hits give high values.
Assay [12] deals with Glutathione S-transferase omega-1 (Homo sapiens) (UniProt P78417). Description: GSTO1 inhibitor hit confirmation, counter-screen for RBBP9 inhibitor project, biochemical, fluorescence polarization, triplicate (AID 2176;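 active = inhibition above the primary screen's cutoff, its mean inhibition plus 3 SD, cut at about 35% in these data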;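 note: loss of polarization as inhibitors block binding of rhodamine sulfonate ester activity probe; 0% = GSTO1 with DMSO and 100% = wells lacking GSTO1 enzyme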). The note with it: recombinant GSTO1, probe fluorescence polarization; at 5.96 µM; hits give high values.
Chain of Glutathione S-transferase omega-1 (Homo sapiens) (P78417 whole entry, looked up): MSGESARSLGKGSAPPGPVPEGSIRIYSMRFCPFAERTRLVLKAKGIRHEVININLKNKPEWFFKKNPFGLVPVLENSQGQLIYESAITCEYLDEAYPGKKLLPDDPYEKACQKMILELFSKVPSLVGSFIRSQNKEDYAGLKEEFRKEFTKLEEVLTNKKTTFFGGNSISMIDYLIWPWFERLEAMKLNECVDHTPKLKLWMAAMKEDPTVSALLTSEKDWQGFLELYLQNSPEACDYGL

Chain of Steroidogenic factor 1 (Homo sapiens) (Q13285 whole entry, looked up, the tested form may be a part): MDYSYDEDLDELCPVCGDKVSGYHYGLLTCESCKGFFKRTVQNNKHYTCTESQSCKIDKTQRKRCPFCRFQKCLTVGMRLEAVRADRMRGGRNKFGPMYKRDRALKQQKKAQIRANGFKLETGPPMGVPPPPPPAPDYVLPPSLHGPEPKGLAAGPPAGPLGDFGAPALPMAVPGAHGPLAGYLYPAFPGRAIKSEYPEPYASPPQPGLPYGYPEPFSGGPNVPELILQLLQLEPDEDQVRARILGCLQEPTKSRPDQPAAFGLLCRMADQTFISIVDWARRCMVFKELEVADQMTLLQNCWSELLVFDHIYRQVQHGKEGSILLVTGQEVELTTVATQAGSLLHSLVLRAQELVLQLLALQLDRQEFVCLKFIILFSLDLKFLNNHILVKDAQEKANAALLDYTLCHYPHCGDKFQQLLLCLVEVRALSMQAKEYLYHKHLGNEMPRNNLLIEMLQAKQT
Chain of Protein phosphatase methylesterase 1 (Homo sapiens) (Q9Y570 whole entry, looked up): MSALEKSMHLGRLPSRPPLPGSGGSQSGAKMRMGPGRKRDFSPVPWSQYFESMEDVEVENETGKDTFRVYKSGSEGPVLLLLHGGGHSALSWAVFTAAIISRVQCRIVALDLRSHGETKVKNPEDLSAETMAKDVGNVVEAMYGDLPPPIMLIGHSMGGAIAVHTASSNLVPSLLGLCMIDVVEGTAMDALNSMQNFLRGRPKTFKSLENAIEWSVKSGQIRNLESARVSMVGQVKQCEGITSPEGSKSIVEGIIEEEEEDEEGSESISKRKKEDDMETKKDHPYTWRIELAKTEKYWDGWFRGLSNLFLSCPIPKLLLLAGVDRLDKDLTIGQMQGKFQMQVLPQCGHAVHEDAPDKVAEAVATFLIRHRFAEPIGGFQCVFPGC
Chain of Nuclear receptor coactivator 3 (Homo sapiens) (Q9Y6Q9 whole entry, looked up, the tested form may be a part): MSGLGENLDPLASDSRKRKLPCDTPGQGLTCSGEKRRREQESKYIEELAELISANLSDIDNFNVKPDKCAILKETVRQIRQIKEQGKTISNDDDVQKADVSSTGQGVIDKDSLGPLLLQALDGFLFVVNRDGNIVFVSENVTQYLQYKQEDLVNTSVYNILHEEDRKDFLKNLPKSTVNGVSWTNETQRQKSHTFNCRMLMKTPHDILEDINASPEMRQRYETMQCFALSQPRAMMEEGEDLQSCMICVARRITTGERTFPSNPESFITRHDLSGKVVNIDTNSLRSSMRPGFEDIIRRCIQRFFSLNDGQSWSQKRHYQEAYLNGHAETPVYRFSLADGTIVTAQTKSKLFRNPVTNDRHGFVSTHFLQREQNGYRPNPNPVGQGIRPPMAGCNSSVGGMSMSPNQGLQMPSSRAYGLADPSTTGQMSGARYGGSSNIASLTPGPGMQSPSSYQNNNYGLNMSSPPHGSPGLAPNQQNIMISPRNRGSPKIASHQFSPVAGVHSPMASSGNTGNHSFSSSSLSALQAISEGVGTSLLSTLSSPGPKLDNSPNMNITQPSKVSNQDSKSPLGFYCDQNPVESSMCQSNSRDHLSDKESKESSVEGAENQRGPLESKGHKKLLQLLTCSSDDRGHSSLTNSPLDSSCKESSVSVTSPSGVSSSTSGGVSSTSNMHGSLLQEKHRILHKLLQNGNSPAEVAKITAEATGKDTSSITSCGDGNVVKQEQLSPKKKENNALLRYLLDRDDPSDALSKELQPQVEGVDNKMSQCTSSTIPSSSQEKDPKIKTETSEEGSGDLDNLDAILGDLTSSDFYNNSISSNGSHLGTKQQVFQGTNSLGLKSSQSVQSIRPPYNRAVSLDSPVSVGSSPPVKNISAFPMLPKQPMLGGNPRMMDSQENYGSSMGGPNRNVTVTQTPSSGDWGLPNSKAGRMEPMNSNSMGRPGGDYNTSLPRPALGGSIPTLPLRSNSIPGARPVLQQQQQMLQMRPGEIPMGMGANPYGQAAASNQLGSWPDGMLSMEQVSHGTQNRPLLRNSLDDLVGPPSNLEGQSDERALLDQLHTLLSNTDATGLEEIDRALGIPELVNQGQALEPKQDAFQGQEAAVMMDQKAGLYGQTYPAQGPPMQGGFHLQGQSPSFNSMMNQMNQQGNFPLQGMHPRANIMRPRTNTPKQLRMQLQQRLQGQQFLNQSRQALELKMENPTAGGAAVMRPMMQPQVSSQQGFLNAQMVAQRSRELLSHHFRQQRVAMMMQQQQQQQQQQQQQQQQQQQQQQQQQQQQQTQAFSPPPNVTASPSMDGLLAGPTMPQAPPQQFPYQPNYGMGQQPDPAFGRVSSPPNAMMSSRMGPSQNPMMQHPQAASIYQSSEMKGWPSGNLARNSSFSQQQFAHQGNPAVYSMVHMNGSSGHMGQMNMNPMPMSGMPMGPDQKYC

For the compound `Cc1ccc(NC(=O)c2ccc(Nc3c([N+](=O)[O-])cc([N+](=O)[O-])cc3[N+](=O)[O-])cc2)cc1`, the inhibition (in general, the drop in the measured response relative to a control, in per cent) in assay [1] is 30.6% (active); in [2] it was 7.5% (inactive); in assay [3] it was 2.96% (inactive); in assay [4], 50% (active); in assay [5], 27.1% (inactive).

For the compound `COc1ccc(/C=C2\CN(Cc3ccccc3)C/C(=C\c3ccc(OC)c(O)c3)C2=O)cc1O`, the inhibition in assay [1] is -5.14% (inactive); in assay [2], 59.2% (active); in [3] it was 0.48% (inactive); in assay [6], 12.4% (inactive); in assay [4], 73.1% (active); in assay [5], 22.9% (inactive).

For `Fc1ccc2[nH]c3c(N4CCN(c5ccccc5)CC4)ncnc3c2c1`, the inhibition in assay [1] is 26.3% (active); in assay [7] it was 2.85% (inactive); in assay [6] it was 15.6% (inactive).

For the compound `COc1cccc(/C=N/NC(=O)c2[nH]c(C)c(C(=O)N/N=C/c3cccc(OC)c3O)c2C)c1O`, the inhibition was -31.6% (inactive) in assay [1]; 42.2% (active) in assay [8]; 24.8% (inactive) in assay [9]; 17.4% (inactive) in assay [10]; 25.2% (inactive) in assay [11].

For the compound `Cc1oc2c(c1C(=O)c1ccccc1)C(=O)C(=O)c1ccccc1-2`, the inhibition in assay [1] was 18.1% (inactive); in assay [4], -18.3% (inactive); in assay [5] it was 99.5% (active).

With `Cc1ccc(C(=O)N/N=C/c2sc(=O)n(Cc3cccc(C(=O)O)c3)c2Cl)cc1`, the inhibition in assay [12] was 48.3% (active).

As to `C1=C(CCNc2ncnc3c2[nH]c2ccccc23)CCCC1`, the inhibition was 29.3% (active) in assay [1]; -12% (inactive) in assay [8]; 36% (inactive) in assay [9]; 41.4% (inactive) in assay [10]; 37.5% (active) in [11].

Turning to `Nc1ccc2oc(-c3cc(Br)ccc3Cl)nc2c1`, the inhibition was 9.02% (inactive) in [1]; -34.3% (inactive) in [8]; 45.4% (active) in assay [9]; 32.9% (inactive) in assay [10]; -44.9% (inactive) in [11].
